# Laboratory results from paper PMC5515408, “Sequence-specific DNA binding by MYC/MAX to low-affinity non-E-box motifs”.
# The full ranking holds about 4,500 sequences; the median of “log2 normalized fluorescence” is about -0.34, and the highest 2% start at about 3.3. The list comes from a sample in which the highest values are over-represented; it also holds similar and randomly drawn sequences.
# Target: MAX:MAX (p21) (human, UniProt P61244-2 1-151)
# Assay: protein-binding microarray (anti-MAX antibody); PBM: 15 mM Tris-HCl pH 7.5, 100 mM KCl, 0.075% NP40, 7.5 mM beta-mercaptoethanol, 375 ng/ul BSA, 8 ng/ul poly(dA-dT):(dA-dT), 550 ng complex, 60 min, room tempe; high values mean tight binding
# Conditions: protein: recombinant; tags: 6xHis; chain copies: 2; label: 3' end of printed strand (linker) attached to glass slide; dsDNA, one strand shown
# Procedure, shortened: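 A custom Agilent glass array held ~5000 unique 12-nt sequences in triplicate spots, made double-stranded by primer extension. His-tagged human MYC:MAX or MAX:MAX dimers (550 ng, produced in E. coli) were applied for 60 min at room temperature in Tris-KCl buffer, pH 7.5, with NP40, BSA and poly(dA-dT) competitor. Anti-MAX and secondary antibodies detected bound protein, with scanning at 543 nm, and binding is given as log2 normalized fluorescence.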
# Chain of MAX:MAX (p21) (P61244 other isoform, or with tags, fused parts or gaps): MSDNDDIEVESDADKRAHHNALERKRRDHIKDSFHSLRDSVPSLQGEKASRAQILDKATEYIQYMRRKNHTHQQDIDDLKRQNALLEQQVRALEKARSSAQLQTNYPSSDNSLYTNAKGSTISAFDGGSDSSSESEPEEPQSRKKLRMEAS
row,Sequence,binding signal
1,CCGGCTGGTACGTGGTCTTAATAGCTAAGATTACTATATCGACG,1.03 log2 normalized fluorescence
2,CCGGCTGAGGAACCGTATTAATAGCTAAGATTACTATATCGACG,-0.709 log2 normalized fluorescence
3,CCGGCAAACACGTAGTATTAATAGCTAAGATTACTATATCGACG,2.6 log2 normalized fluorescence
4,CCGGCTTACACATGGTATTAATAGCTAAGATTACTATATCGACG,3.16 log2 normalized fluorescence
5,CCGGCTGACACGTGCCATTAATAGCTAAGATTACTATATCGACG,3 log2 normalized fluorescence
6,CCGGCTGACACGTGCTTTTAATAGCTAAGATTACTATATCGACG,3.34 log2 normalized fluorescence
7,CCGGCATTCACGTGGTATTAATAGCTAAGATTACTATATCGACG,3.26 log2 normalized fluorescence
8,CCGGCTGATTACGTGTATTAATAGCTAAGATTACTATATCGACG,0.238 log2 normalized fluorescence
9,CCGGCTCTTACGTGGTATTAATAGCTAAGATTACTATATCGACG,0.802 log2 normalized fluorescence
10,CCGGCTTACACGTGATATTAATAGCTAAGATTACTATATCGACG,3.31 log2 normalized fluorescence
11,CCGGCTGAAGTTATGTATTAATAGCTAAGATTACTATATCGACG,-0.594 log2 normalized fluorescence
12,CCGGCTGACACGTGCGATTAATAGCTAAGATTACTATATCGACG,3.02 log2 normalized fluorescence
13,CCGGCGGACACGTGGTATTAATAGCTAAGATTACTATATCGACG,3.33 log2 normalized fluorescence
14,CCGGCTGACGCAGGGTATTAATAGCTAAGATTACTATATCGACG,-0.104 log2 normalized fluorescence
15,CCGGCTACGACGTGGTATTAATAGCTAAGATTACTATATCGACG,2.57 log2 normalized fluorescence
16,CCGGCTAAGACGTGGTATTAATAGCTAAGATTACTATATCGACG,1.75 log2 normalized fluorescence
17,CCGGCTGACAAATCGTATTAATAGCTAAGATTACTATATCGACG,-0.658 log2 normalized fluorescence
18,CCGGCAAACACGTGGTATTAATAGCTAAGATTACTATATCGACG,3.01 log2 normalized fluorescence
19,CCGGCTGACACGTGTAATTAATAGCTAAGATTACTATATCGACG,3.24 log2 normalized fluorescence

row,Sequence,binding signal
1,CCGGCCGACACGTGATATTAATAGCTAAGATTACTATATCGACG,3.43 log2 normalized fluorescence
2,CCGGCTGACACGTTATATTAATAGCTAAGATTACTATATCGACG,2.87 log2 normalized fluorescence
3,CCGGCTGATTGCGAGTATTAATAGCTAAGATTACTATATCGACG,-0.512 log2 normalized fluorescence
4,CCGGCTGACCCAAGGTATTAATAGCTAAGATTACTATATCGACG,-0.0673 log2 normalized fluorescence
5,CCGGCGATCACGTGGTATTAATAGCTAAGATTACTATATCGACG,3.19 log2 normalized fluorescence
6,CCGGCTGCCACGTGGTATTAATAGCTAAGATTACTATATCGACG,3.42 log2 normalized fluorescence
7,CCGGCTAGCACGTGGCATTAATAGCTAAGATTACTATATCGACG,3.24 log2 normalized fluorescence
8,CCGGCTGACCGCGAGTATTAATAGCTAAGATTACTATATCGACG,1.06 log2 normalized fluorescence
9,CCGGCTTACACGTGGTTTTAATAGCTAAGATTACTATATCGACG,3.22 log2 normalized fluorescence
10,CCGGCTGAGTGTCGGTATTAATAGCTAAGATTACTATATCGACG,-0.348 log2 normalized fluorescence
11,CCGGCTGACACGTGTTCTTAATAGCTAAGATTACTATATCGACG,3.35 log2 normalized fluorescence
12,CCGGCTCACACGTCGTATTAATAGCTAAGATTACTATATCGACG,2.63 log2 normalized fluorescence
13,CCGGCTGACAAGCAGTATTAATAGCTAAGATTACTATATCGACG,-0.299 log2 normalized fluorescence
14,CCGGCTAACACGTGATATTAATAGCTAAGATTACTATATCGACG,3.18 log2 normalized fluorescence
15,CCGGCTGAATGTCTGTATTAATAGCTAAGATTACTATATCGACG,0.29 log2 normalized fluorescence
16,CCGGCTGAGACGTGGGATTAATAGCTAAGATTACTATATCGACG,0.979 log2 normalized fluorescence
17,CCGGCTGATAGGAGGTATTAATAGCTAAGATTACTATATCGACG,-0.743 log2 normalized fluorescence
18,CCGGCTGACACGTGCCGTTAATAGCTAAGATTACTATATCGACG,3.41 log2 normalized fluorescence
19,CCGGCGGACACGCGGTATTAATAGCTAAGATTACTATATCGACG,3.26 log2 normalized fluorescence

row,Sequence,binding signal
1,CCGGCACGCACGTGGTATTAATAGCTAAGATTACTATATCGACG,3.29 log2 normalized fluorescence
2,CCGGCTGATAAGTGGTATTAATAGCTAAGATTACTATATCGACG,-0.651 log2 normalized fluorescence
3,CCGGCTGAACTCATGTATTAATAGCTAAGATTACTATATCGACG,1.71 log2 normalized fluorescence
4,CCGGCTGTCACGTGATATTAATAGCTAAGATTACTATATCGACG,3.2 log2 normalized fluorescence
5,CCGGCTGACACGTGACATTAATAGCTAAGATTACTATATCGACG,3.44 log2 normalized fluorescence
6,CCGGCTGAAGGCGCGTATTAATAGCTAAGATTACTATATCGACG,-0.33 log2 normalized fluorescence
7,CCGGCGTATACGTGGTATTAATAGCTAAGATTACTATATCGACG,1.62 log2 normalized fluorescence
8,CCGGCTAACACGTGGAATTAATAGCTAAGATTACTATATCGACG,3.35 log2 normalized fluorescence
9,CCGGCGTGCACGTGGTATTAATAGCTAAGATTACTATATCGACG,3.47 log2 normalized fluorescence
10,CCGGCTGACTCCGCGTATTAATAGCTAAGATTACTATATCGACG,-0.516 log2 normalized fluorescence
11,CCGGCCCGCACGTGGTATTAATAGCTAAGATTACTATATCGACG,3.03 log2 normalized fluorescence
12,CCGGCTGAACGTACGTATTAATAGCTAAGATTACTATATCGACG,-0.307 log2 normalized fluorescence
13,CCGGCAGACACTTTGTATTAATAGCTAAGATTACTATATCGACG,0.324 log2 normalized fluorescence
14,CCGGCTGATTCTCAGTATTAATAGCTAAGATTACTATATCGACG,-0.684 log2 normalized fluorescence
15,CCGGCTCACACGTGATATTAATAGCTAAGATTACTATATCGACG,3.31 log2 normalized fluorescence
16,CCGGCTGACACGTGCCTTTAATAGCTAAGATTACTATATCGACG,3.18 log2 normalized fluorescence
17,CCGGCTGGCACGTGCTATTAATAGCTAAGATTACTATATCGACG,3.25 log2 normalized fluorescence
18,CCGGCTTACACGTGCTATTAATAGCTAAGATTACTATATCGACG,3.57 log2 normalized fluorescence
19,CCGGCTGAACCCTCGTATTAATAGCTAAGATTACTATATCGACG,0.0153 log2 normalized fluorescence
